Data taken from the supplement of paper PMC13380429.
A number with no mark means an inactive call.

test system: Vero E6 infected with SARS-CoV-2; assay: inhibition of SARS-CoV-2 cytopathic effect; higher = more antiviral protection, active = above 15; details: 1 nM; 48 h

Row | SMILES | inhibition of SARS-CoV-2 cytopathic effect [%]
1 | Cc1cnc(Nc2ccc(OCCN3CCCC3)cc2)nc1Nc1cccc(S(=O)(=O)NC(C)(C)C)c1 [fedratinib] | -3.17
2 | CCC(=O)O[C@H]1[C@H](O[C@@H]2[C@@H](C)[C@H](O[C@H]3C[C@@](C)(OC)[C@@H](O)[C@H](C)O3)[C@@H](C)C(=O)O[C@H](CC)[C@@](C)(O)[C@H](O)[C@@H](C)C(=O)[C@H](C)C[C@@]2(C)O)O[C@H](C)C[C@@H]1N(C)C [erythromycin-estolate] | -0.2
3 | O=c1c(O)c(-c2ccc(O)c(O)c2)oc2cc(O)ccc12 [fisetin] | 0.55
4 | O=[N+]([O-])c1ccc(O)c([N+](=O)[O-])c1 [2,4-dinitrophenol] | 2.74
5 | N=C(N)NCc1cccc(I)c1 [iobenguane] | -1.82
6 | COc1cc2nccc(Oc3ccc(NC(=O)NC4CC4)c(Cl)c3)c2cc1C(N)=O [lenvatinib] | -1.78
7 | CNC(=O)c1c(I)c(C(=O)NCC(=O)Nc2c(I)c(C(=O)O)c(I)c(C(=O)NCCO)c2I)c(I)c(N(C)C(C)=O)c1I [ioxaglic-acid] | 1.6
8 | Oc1ccc(CC2NCCc3cc(O)c(O)cc32)cc1 (centres undefined) [higenamine] | 1.31
9 | CCOC(=O)C1=C(C)NC(=S)NC1c1cccc(O)c1 (centres undefined) [monastrol] | 0.53
10 | O=C/C=C/c1ccccc1 [cinnamaldehyde] | 1.16
11 | O=C(O)C(=O)CBr [3-bromopyruvate] | -3.69
12 | CN1CC[C@@H](NC(=O)Nc2ccc(C#N)cc2)C[C@@H]1c1nc2ccccc2[nH]1 [glasdegib] | 2.8
13 | COc1cc(C(=O)OCCCN2CCCN(CCCOC(=O)c3cc(OC)c(OC)c(OC)c3)CC2)cc(OC)c1OC [dilazep] | 0.92
14 | COC(=O)[C@]12CCC(C)(C)C[C@H]1[C@H]1C(=O)C=C3[C@@]4(C)C=C(C#N)C(=O)C(C)(C)[C@@H]4CC[C@@]3(C)[C@]1(C)CC2 [Bardoxolone Methyl] | 2.85
15 | CC(=O)OC[C@H](N)C(=O)O [O-acetyl-L-serine] | 0.15
16 | CCN1C(=O)NC(c2ccccc2)C1=O (centres undefined) [ethotoin] | 0.06
17 | CN1CCCN=C1/C=C/c1cccs1 [pyrantel-pamoate] | 1.74
18 | O=c1ccc2ccc(O)c(O)c2o1 [daphnetin] | -1.96
19 | CC(C)(C)c1ccc(C(O)CCCN2CCC(C(O)(c3ccccc3)c3ccccc3)CC2)cc1 (centres undefined) [terfenadine] | 1.94
20 | COc1cc2c(Nc3ccc(Cl)c(Cl)c3F)ncnc2cc1OC[C@@H]1C[C@@H]2CN(C)C[C@@H]2C1 | -2.06

Row | SMILES | inhibition of SARS-CoV-2 cytopathic effect [%]
21 | CC/C(=C(\c1ccccc1)c1ccc(OCCN(C)C)cc1)c1ccccc1 [tamoxifen] | -0.39
22 | N[C@@H](C(=O)O)c1ccc(C(=O)O)c(O)c1 (racemic) [4-carboxy-3-hydroxyphenylglycine-(RS)] | -0.15
23 | N#C[C@@H]1C[C@@H]2C[C@@H]2N1C(=O)[C@@H](N)C12CC3CC(CC(O)(C3)C1)C2 | -1.01
24 | O=C(CCCN1CCC2(CC1)C(=O)NCN2c1ccccc1)c1ccc(F)cc1 [spiperone] | 1.92
25 | CCC[C@@H](NC(=O)N1C(=O)C(CC)(CC)[C@@H]1Oc1ccc(C(=O)N2CCN(C)CC2)cc1)c1ccc2c(c1)OCO2 | 1.03
26 | CC(C)c1ccc(NC(=O)Cn2cnc3c2c(=O)n(C)c(=O)n3C)cc1 | -0.13
27 | CN1CCc2c(c3ccccc3n2Cc2ccccc2)C1 [mebhydrolin] | -0.15
28 | COc1cc2c(cc1OC)C1CC(=O)C(CC(C)C)CN1CC2 (centres undefined) [tetrabenazine] | -2.11
29 | CC#CC(=O)N1CCC[C@H]1c1nc(-c2ccc(C(=O)Nc3ccccn3)cc2)c2c(N)nccn12 [acalabrutinib] | 2.14
30 | Fc1ccccc1CNCc1ccc(-c2ccnc3[nH]ccc23)cc1 | 4.68
31 | CCC/C=C1\OC(=O)C2=C1CCC=C2 [ligustilide] | 8.3
32 | O=C(Nc1ncc(SCCN2CCCC2)s1)[C@]1(c2ccc(S(=O)(=O)C3CC3)cc2)C[C@H]1C1CCCCC1 | 1.58
33 | CC12CCC(CC1=O)C2(C)C (stereo not drawn) [camphor-(+)] | 1.23
34 | CN[C@@H](C)[C@H](O)c1ccccc1 [ephedrine] | -1.32
35 | CC(=O)O[C@@H]1CC[C@@]2(C)[C@@H](CC[C@]3(C)[C@@H]2C(=O)C=C2[C@@H]4[C@@H](C)[C@H](C)CC[C@]4(C)CC[C@]23C)[C@@]1(C)C(=O)O [acetyl-11-keto-beta-boswellic-acid] | -1.38
36 | O=C1c2c(O)cccc2C([C@@H]2O[C@H](CO)[C@@H](O)[C@H](O)[C@H]2O)c2cc(CO)cc(O)c21 (some centres undefined) [aloin] | -0.62
37 | CC(C)(C)S(=O)(=O)N[C@H]1CC[C@H](C(=O)Nc2ccc(C(F)(F)F)cn2)CC1 [velneperit] | 2.37
38 | CC(C)CCC[C@@H](C)[C@H]1CC[C@H]2[C@@H]3CC=C4C[C@@H](O)CC[C@]4(C)[C@H]3CC[C@]12C [cholesterol] | -1.33
39 | CC1(C)O[C@@H]2[C@@H](CO[C@@]3(COS(N)(=O)=O)OC(C)(C)O[C@@H]23)O1 [topiramate] | -1.19
